PubChem BioAssay
Results filed as inconclusive are left out. Active and inactive are the calls of the source.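 How the source made its calls, unless noted: active means viability at or below 10% of carrier control in both of two separate runs; inconclusive means viability at or below 10% in only one of the two runs; inactive means the rest.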

Tests used:
[1] = Her2 expression decrease, cell viability multiplex – SKBR3 breast tumor cells, AlphaScreen, ATP viability, primary screen (AID 461;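 active means Her2 level under about 52% in both replicate screens, with viability over 70% of control, limit read from the data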;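 on Her2 level: lower value means less Her2 protein in the cells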;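 on viability: percent of carrier control wells set as 100% viability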); conditions: SKBR3 Her2 protein level, 18-24 h, measured here: SKBR3 viability, ATP luminescence, at 10 µM
[2] = target: Receptor tyrosine-protein kinase erbB-2 (Homo sapiens) (UniProt P04626); assay: as above; conditions: 18-24 h, at 10 µM, stronger effect = lower value
Receptor tyrosine-protein kinase erbB-2 (Homo sapiens), sequence (P04626 whole entry, looked up): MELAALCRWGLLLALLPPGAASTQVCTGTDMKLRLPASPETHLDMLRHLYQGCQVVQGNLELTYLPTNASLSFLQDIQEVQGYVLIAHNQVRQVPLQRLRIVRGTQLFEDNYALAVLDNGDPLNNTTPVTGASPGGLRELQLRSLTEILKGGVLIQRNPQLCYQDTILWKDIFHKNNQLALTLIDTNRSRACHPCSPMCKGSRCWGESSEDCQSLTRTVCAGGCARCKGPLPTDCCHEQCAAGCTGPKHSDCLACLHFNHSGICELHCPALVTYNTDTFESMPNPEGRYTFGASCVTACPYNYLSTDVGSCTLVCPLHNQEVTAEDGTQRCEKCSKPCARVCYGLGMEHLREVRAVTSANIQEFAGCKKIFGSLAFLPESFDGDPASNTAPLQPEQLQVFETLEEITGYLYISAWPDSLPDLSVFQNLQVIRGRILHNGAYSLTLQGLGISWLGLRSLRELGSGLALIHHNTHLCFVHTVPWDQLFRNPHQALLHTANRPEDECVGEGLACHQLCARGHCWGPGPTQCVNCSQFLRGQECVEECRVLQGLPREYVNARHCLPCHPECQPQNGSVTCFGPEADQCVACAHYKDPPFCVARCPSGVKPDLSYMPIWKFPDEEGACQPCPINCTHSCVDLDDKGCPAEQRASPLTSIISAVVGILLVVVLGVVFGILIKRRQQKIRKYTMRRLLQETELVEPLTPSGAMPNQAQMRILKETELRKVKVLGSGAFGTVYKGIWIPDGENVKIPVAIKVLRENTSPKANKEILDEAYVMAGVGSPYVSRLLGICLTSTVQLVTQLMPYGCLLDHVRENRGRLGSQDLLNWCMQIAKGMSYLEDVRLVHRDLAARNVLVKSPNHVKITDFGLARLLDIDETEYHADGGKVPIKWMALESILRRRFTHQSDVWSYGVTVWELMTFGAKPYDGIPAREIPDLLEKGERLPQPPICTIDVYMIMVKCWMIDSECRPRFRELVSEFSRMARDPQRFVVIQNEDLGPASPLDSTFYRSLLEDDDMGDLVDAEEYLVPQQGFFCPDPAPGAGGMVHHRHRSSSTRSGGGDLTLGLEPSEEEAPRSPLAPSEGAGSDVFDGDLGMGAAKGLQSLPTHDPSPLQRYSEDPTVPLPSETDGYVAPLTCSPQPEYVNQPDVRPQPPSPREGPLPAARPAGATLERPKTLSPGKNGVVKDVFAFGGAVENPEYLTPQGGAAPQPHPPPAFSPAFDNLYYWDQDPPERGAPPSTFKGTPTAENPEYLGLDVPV

[3] = reduced viability of SK-BR-3 breast cancer cells – cell-based, 24 h, human, pilot screen (AID 572); conditions: SK-BR-3 viability, CellTiter-Glo luminescence, at 10 µM, stronger effect = lower value;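 further: compound exposure lasted between 18 and 24 h rather than exactly 24 h; 100% = carrier-treated control wells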
[4] = HUVEC growth inhibition – cell-based, human, primary screen (AID 575;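 active means viability at or below 30% in both replicate assays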;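 further: 100% = median of untreated cell wells with 0.1% DMSO on each plate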); conditions: HUVEC proliferation, CellTiter-Glo luminescence, 72 h; at 10 µM; stronger effect = lower value
[5] = H69AR cell proliferation blockers – human, duplicate replicates, primary screen (AID 580;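 active means viability at or under a set limit in both replicates, limit being median viability minus 3 SD, cut at about 48% in these data, passing the limit was not always enough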;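 further: 100% = mean luminescence of untreated wells and 0% = no signal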); conditions: H69AR lung tumor cells viability, ATP luminescence, 72 h; at 10 µM; stronger effect = lower value
[6] = MRP1 drug-resistance reversers in H69AR cells – cell-based, doxorubicin co-treatment, pilot screen (AID 601;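 active means viability loss from added drug above about 55%, and viability with drug at most 40%, in both replicates, limit read from the data, passing the limit was not always enough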); conditions: CellTiter-Glo, 72 h, at 10 µM; for differential viability (reversal): stronger effect = higher value
[7] = yeast transport mutant growth inhibition pilot in 384-well plates, post-Golgi transport modulator project (AID 636; in the data active means inhibition above about 31%); conditions: absorbance 615 nm, about 18 h, stronger effect = higher value
[8] = growth suppression of yeast trafficking mutant, preliminary HTS, modulators of trafficking downstream of Golgi apparatus project, 1536-format plate, OD 615 nm (AID 637; in the data active means inhibition above about 30%); conditions: yeast transport mutant growth, absorbance 615 nm, 18 h; stronger effect = higher value
[9] = S. cerevisiae growth inhibition in permissive medium (OD615), pilot counter-assay for S. cerevisiae lifespan shortening project, permissive growth control (AID 705;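 active means growth inhibition above 25% in both replicates, a cutoff set 3 SD above the mean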); conditions: OD615, 24 h, at 10 µM, stronger effect = higher value
[10] = S. cerevisiae growth inhibition in restrictive medium, OD615, pilot screen, restrictive growth control, yeast lifespan reduction project (AID 706;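 active means growth inhibition above a set limit, 3 SD over mean compound inhibition, in both replicates, cut at about 43% in these data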;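 further: modified DeaD lifespan yeast strain shifted to restrictive glucose medium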); conditions: OD615, 48 h, at 10 µM, stronger effect = higher value
[11] = doxorubicin toxicity protection in MRP-1 cells – H69AR cells, CellTiter-Glo, duplicate, MRP-1 activator project, pilot screen (AID 807;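 active means viability increase at or above a cutoff of the median across tested compounds plus 3 SD, cut at about 8.5% in these data, passing the limit was not always enough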;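 further: compound pretreatment 18-22 h then 72 h combined with doxorubicin; 0% = doxorubicin alone and 100% = vehicle without doxorubicin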); conditions: H69AR viability with doxorubicin, CellTiter-Glo luminescence; at 10 µM; stronger effect = higher value
[12] = viability of HCT116 without oncogenic beta-catenin – human colon tumor cells, pilot screen (AID 823;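 active means cell viability at or below a set limit in both duplicate runs, the limit being the all-compound median minus 4 SD, cut at about 23% in these data, passing the limit was not always enough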;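 further: 0% = wells killed by 20 µM Hyamine and 100% = untreated DMSO cell wells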); conditions: HCT116 beta-catenin knockout viability, CellTiter-Glo, 60 h; at 10 µM; stronger effect = lower value
[13] = viability of PTEN-null HCT116 cells – cell-based, HCT116 clonal line, CellTiter-Glo, pilot screen (AID 824;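 active means viability at or below 27.92% in each of two runs, the all-compound median minus 4 SD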;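 further: 0% = 20 µM Hyamine control and 100% = vehicle cell control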); conditions: HCT116 PTEN-deleted viability, 60 h, at 10 µM, stronger effect = lower value
[14] = RAM pathway blockade in budding yeast – dse1pr::URA3 reporter, 5-FOA selection, pilot screen (AID 869;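 active means inhibition over a set limit, the all-compound mean plus 3 SD, in both replicate runs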;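 further: 0% = DMSO wells with no growth and 100% = 10 µM 1-NA-PP1 with full growth; RAM network block rescues cells from 5-FOA so hits raise OD615 growth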); conditions: S. cerevisiae dse1pr::URA3 5-FOA growth, OD615, 2 d; at 10 µM; stronger effect = higher value; strain carries analog-sensitive mutant Cbk1 kinase
[15] = RAM signaling pathway blockade in yeast – S. cerevisiae, Pdr1DBD-CYC8 efflux-inhibited sensitized strain, primary screen (AID 1298;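 active means RAM network inhibition above 8.4% in each of two replicates, 3 SD over the compound average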;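 further: 0% = DMSO untreated cells without growth and 100% = 10 µM 1-NA-PP1 full growth; higher means more yeast growth rescued from 5-FOA killing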); conditions: S. cerevisiae cbk1-as DSE1-URA3 strain, 5-FOA growth OD615, 2 d; at 50 µM; stronger effect = higher value
[16] = H69AR cells + 2 uM doxorubicin, measured here: viability with 2 uM doxorubicin, stronger effect = lower value
[17] = H69AR cells, compound alone cytotoxicity

| Structure (SMILES) | viability [1] | Her2 level [2] | viability [3] | viability [4] | viability [5] | differential viability (reversal) ([6]; H69AR cells + 2 uM doxorubicin) | viability [6, 16] | viability [6, 17] | inhibition [7] | inhibition [8] | growth inhibition [9] | growth inhibition [10] | viability increase [11] | viability [12] | viability [13] | inhibition [14] | RAM network inhibition [15] |
| --- | --- | --- | --- | --- | --- | --- | --- | --- | --- | --- | --- | --- | --- | --- | --- | --- | --- |
| CC(C)(C)SCCNC(=O)CSc1ccccc1 | 102% | 80% (inactive) | 102% (inactive) | 93.3% (inactive) | 101% (inactive) | 9.85% (inactive) | 91% | 101% | -6.22% (inactive) | 1.9% (inactive) | -0.57% (inactive) | 9.05% (inactive) | -0.61% (inactive) | 107% (inactive) | 98.3% (inactive) | 0.055% (inactive) | 4.54% (inactive) |
| O=C(NCCN1C(=O)C2C3C=CC(C3)C2C1=O)N1CCOCC1 (stereo unspecified) | 89.5% | 106% (inactive) | 89.5% (inactive) | 90.2% (inactive) | 93.7% (inactive) | 4.75% (inactive) | 88.9% | 93.7% | 0.67% (inactive) | -2.5% (inactive) | -8.54% (inactive) | 8.98% (inactive) | -1.43% (inactive) | 105% (inactive) | 94.9% (inactive) | 1.08% (inactive) | 0.73% (inactive) |
| COc1ccc(OC)c(NC(=O)CSc2nnc(Cc3cccn3C)n2-c2ccc(F)cc2)c1 | 81% | 90% (inactive) | 81% (inactive) | 62.7% (inactive) | 85.6% (inactive) | 7.76% (inactive) | 77.9% | 85.6% | 3.59% (inactive) | 0% (inactive) | 4.57% (inactive) | 16.1% (inactive) | -5.9% (inactive) | 97.1% (inactive) | 92% (inactive) | -0.57% (inactive) | 2.89% (inactive) |
| CC(NC(=O)c1noc2c1CCCCC2)c1ccccc1 (stereo unspecified) | 85.5% | 93.5% (inactive) | 85.5% (inactive) | 89.1% (inactive) | 110% (inactive) | 18.1% (inactive) | 91.7% | 110% | -3.59% (inactive) | -2% (inactive) | -16.4% (inactive) | -14.1% (inactive) | 1.66% (inactive) | 100% (inactive) | 102% (inactive) | -0.27% (inactive) | 1.85% (inactive) |
| COc1ccc(OCc2nc(C#N)c(N3CCN(c4ccc(OC)cc4)CC3)o2)cc1 | 94% | 115% (inactive) | 94% (inactive) | 90.6% (inactive) | 94% (inactive) | 15% (inactive) | 79% | 94% | -3.07% (inactive) | -8.17% (inactive) | -0.985% (inactive) | -1.77% (inactive) | 9.38% (active) | 72.5% (inactive) | 73.5% (inactive) | 1.06% (inactive) | 9.16% (inactive) |
| O=C(c1cc(C2CC2)on1)N1CCN(C(c2ccccc2)c2ccccc2)CC1 | 84.5% | 95.5% (inactive) | 84.5% (inactive) | 113% (inactive) | 87.7% (inactive) | -6.88% (inactive) | 94.6% | 87.7% | 0.9% (inactive) | -0.83% (inactive) | -17.5% (inactive) | -18.4% (inactive) | 2.29% (inactive) | 90.9% (inactive) | 76.8% (inactive) | 0.66% (inactive) | 7.26% (inactive) |
| COc1cccc(C2CC(c3ccc(F)cc3)Nc3nc(N)nn32)c1 (stereo unspecified) | 100% | 106% (inactive) | 100% (inactive) | 99.9% (inactive) | 103% (inactive) | 3.04% (inactive) | 99.9% | 103% | -2.67% (inactive) | 14.9% (inactive) | -3.78% (inactive) | 4.35% (inactive) | -0.39% (inactive) | 102% (inactive) | 95.5% (inactive) | 0.725% (inactive) | 5.03% (inactive) |
| CCCCOC(=O)Cn1c(=O)oc2ccc(C)cc21 | 102% | 126% (inactive) | 102% (inactive) | 86% (inactive) | 93.4% (inactive) | 5.94% (inactive) | 87.4% | 93.4% | -3.2% (inactive) | 2.67% (inactive) | -17.9% (inactive) | -25.1% (inactive) | -0.28% (inactive) | 89.6% (inactive) | 98.1% (inactive) | -0.58% (inactive) | 0.27% (inactive) |
| COc1ccc(NS(=O)(=O)c2coc(C(N)=O)c2)cc1Cl | 101% | 110% (inactive) | 101% (inactive) | 119% (inactive) | 99.1% (inactive) | -8.07% (inactive) | 107% | 99.1% | 0% (inactive) | 11% (inactive) | -21.1% (inactive) | -10.9% (inactive) | -0.71% (inactive) | 108% (inactive) | 102% (inactive) | 1.92% (inactive) | 1.58% (inactive) |
| C=CCSc1nnc(-c2cccnc2)o1 | 95% | 99.5% (inactive) | 95% (inactive) | 103% (inactive) | 96.9% (inactive) | 9.17% (inactive) | 87.8% | 96.9% | -5.6% (inactive) | 9% (inactive) | -1.77% (inactive) | 7.71% (inactive) | -1.02% (inactive) | 101% (inactive) | 101% (inactive) | 0.94% (inactive) | 0.16% (inactive) |
| CCN(CCNC(=O)C1CCN(S(=O)(=O)c2cccc3cccnc23)CC1)c1ccccc1 | 87% | 84.5% (inactive) | 87% (inactive) | 79.7% (inactive) | 98.3% (inactive) | -2.15% (inactive) | 100% | 98.3% | -1.33% (inactive) | 20.5% (inactive) | -5.29% (inactive) | 8.53% (inactive) | 1.51% (inactive) | 94.4% (inactive) | 82.9% (inactive) | 0.21% (inactive) | 5.91% (inactive) |
| CCOc1ccc(N(CC(=O)NCc2ccco2)S(=O)(=O)c2ccc(OC)c(OC)c2)cc1 | 79% | 85% (inactive) | 79% (inactive) | 89.3% (inactive) | 83.7% (inactive) | 0.495% (inactive) | 83.2% | 83.7% | -3.51% (inactive) | -6.5% (inactive) | -3.81% (inactive) | -16.6% (inactive) | -4.63% (inactive) | 94.7% (inactive) | 90.4% (inactive) | 2.28% (inactive) | 2.74% (inactive) |
| COc1cccc(C2C3=C(N=C4SCC(=O)N42)c2ccccc2CC3)c1OC (stereo unspecified) | 103% | 115% (inactive) | 103% (inactive) | 65.7% (inactive) | 98.2% (inactive) | 19.8% (inactive) | 78.4% | 98.2% | -1.69% (inactive) | -6.83% (inactive) | -15.1% (inactive) | -9.8% (inactive) | -1.55% (inactive) | 65.8% (inactive) | 68.5% (inactive) | 0.915% (inactive) | 5.99% (inactive) |
